Laboratory results taken from PubChem BioAssay (NCI).
This is part of a sample that, as a whole, favours compounds with a hit. Of some 83,000 tested, about 20% had one in any assay.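 A percent growth of 40 corresponds to 60% growth inhibition; 0 means no net growth; -100 means all cells died. Active threshold: below 10.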

Columns and labels:
Assay in all cases: NCI-60 one-dose screen, 48 h (100 = growth as untreated, 0 = no growth, -100 = all killed)
Conditions in all cases: 10 µM unless noted
HCT-15 colon = system: HCT-15 colon
HT29 colon = system: HT29 colon
SNB-75 CNS = system: SNB-75 CNS
SNB-19 CNS = system: SNB-19 CNS
U251 CNS = system: U251 CNS
PC-3 prostate = system: PC-3 prostate
SK-MEL-5 melanoma = system: SK-MEL-5 melanoma
UACC-62 melanoma = system: UACC-62 melanoma
LOX IMVI melanoma = system: LOX IMVI melanoma
SK-MEL-28 melanoma = system: SK-MEL-28 melanoma
SK-MEL-2 melanoma = system: SK-MEL-2 melanoma
EKVX NSCLC = system: EKVX NSCLC
SN12C renal = system: SN12C renal
TK-10 renal = system: TK-10 renal
ACHN renal = system: ACHN renal
CAKI-1 renal = system: CAKI-1 renal
A498 renal = system: A498 renal
CCRF-CEM leukemia = system: CCRF-CEM leukemia
MOLT-4 leukemia = system: MOLT-4 leukemia
UO-31 renal = system: UO-31 renal

Measured: growth

CN(C)c1ccc(/C=C\c2cccc[n+]2C)cc1
inactive: HCT-15 colon 104% | HT29 colon 34.4% | SNB-75 CNS 70.1% | SNB-19 CNS 31.8% | U251 CNS 33% | PC-3 prostate 11% | SK-MEL-5 melanoma 24.2% | UACC-62 melanoma 81.3% | LOX IMVI melanoma 50% | SK-MEL-28 melanoma 56.6% | SK-MEL-2 melanoma 75.6% | EKVX NSCLC 23% | SN12C renal 52.2% | TK-10 renal 67.2% | ACHN renal 77.3% | CAKI-1 renal 42.1% | A498 renal 13.4% | CCRF-CEM leukemia 49.6% | MOLT-4 leukemia 74.4%

CC(C)CCSc1nc(-c2ccc(F)cc2)c(C#N)c(N2CCCCC2)n1
inactive: HCT-15 colon 97.7% | HT29 colon 83.2% | SNB-75 CNS 94.2% | SNB-19 CNS 102% | U251 CNS 93.6% | PC-3 prostate 89.2% | SK-MEL-5 melanoma 95.8% | UACC-62 melanoma 70.3% | LOX IMVI melanoma 93% | SK-MEL-28 melanoma 96.3% | SK-MEL-2 melanoma 85.7% | EKVX NSCLC 97.2% | SN12C renal 107% | TK-10 renal 97.4% | CAKI-1 renal 75.6% | A498 renal 88% | CCRF-CEM leukemia 89.9% | MOLT-4 leukemia 70%

O/N=C/c1ccncc1
inactive: HCT-15 colon 104% | HT29 colon 94.5% | SNB-75 CNS 96.2% | SNB-19 CNS 122% | U251 CNS 102% | PC-3 prostate 95.9% | SK-MEL-5 melanoma 105% | UACC-62 melanoma 111% | LOX IMVI melanoma 100% | SK-MEL-28 melanoma 115% | SK-MEL-2 melanoma 112% | EKVX NSCLC 100% | SN12C renal 121% | TK-10 renal 100% | ACHN renal 109% | CAKI-1 renal 84.3% | A498 renal 101% | CCRF-CEM leukemia 95.5% | MOLT-4 leukemia 111%

CCc1c(C)c2ccc(O)c(-c3cc(-c4ccccc4)c(C#N)c(=O)[nH]3)c2oc1=O
inactive: HCT-15 colon 96.5% | HT29 colon 125% | SNB-75 CNS 52.7% | SNB-19 CNS 108% | U251 CNS 100% | PC-3 prostate 107% | SK-MEL-5 melanoma 94.7% | UACC-62 melanoma 77.3% | LOX IMVI melanoma 93.1% | SK-MEL-28 melanoma 107% | SK-MEL-2 melanoma 117% | EKVX NSCLC 101% | SN12C renal 105% | TK-10 renal 124% | ACHN renal 103% | CAKI-1 renal 70% | A498 renal 116% | CCRF-CEM leukemia 103% | MOLT-4 leukemia 98.3%

CC(=O)Oc1c(Cl)c(Cl)c(Cl)c(Cl)c1Cl
inactive: HCT-15 colon 95% | HT29 colon 99.9% | SNB-75 CNS 80.1% | SNB-19 CNS 96.3% | U251 CNS 94.7% | PC-3 prostate 91.1% | SK-MEL-5 melanoma 102% | UACC-62 melanoma 88% | LOX IMVI melanoma 93.1% | SK-MEL-28 melanoma 104% | SK-MEL-2 melanoma 90.1% | EKVX NSCLC 87.6% | SN12C renal 94.1% | TK-10 renal 101% | ACHN renal 95.8% | CAKI-1 renal 89.2% | A498 renal 86.1% | CCRF-CEM leukemia 83.2% | MOLT-4 leukemia 85.6%

O=C(O)C(CCc1ccccc1)NCc1ccccc1 (stereo not drawn)
inactive: HCT-15 colon 99.2% | HT29 colon 96.2% | SNB-75 CNS 90.3% | SNB-19 CNS 97.5% | U251 CNS 107% | PC-3 prostate 91.3% | SK-MEL-5 melanoma 109% | UACC-62 melanoma 94.5% | LOX IMVI melanoma 92% | SK-MEL-28 melanoma 107% | SK-MEL-2 melanoma 94.9% | SN12C renal 93% | UO-31 renal 77.8% | TK-10 renal 91% | ACHN renal 95.8% | CAKI-1 renal 100%

O=C(O)c1ccccc1Oc1cc(-c2ccco2)nc(OCCN2CCOCC2)n1
inactive: HCT-15 colon 101% | HT29 colon 92.5% | SNB-75 CNS 92.4% | SNB-19 CNS 96.9% | U251 CNS 113% | PC-3 prostate 127% | SK-MEL-5 melanoma 99.9% | UACC-62 melanoma 98.9% | LOX IMVI melanoma 99.5% | SK-MEL-28 melanoma 106% | SK-MEL-2 melanoma 100% | EKVX NSCLC 113% | SN12C renal 97.3% | TK-10 renal 97.4% | ACHN renal 107% | CAKI-1 renal 96.2% | A498 renal 104% | CCRF-CEM leukemia 94.2% | MOLT-4 leukemia 101%

C=CCCCCOc1cccc(/C=C2\N=C3SCCCN3C2=O)c1
inactive: HCT-15 colon 90% | HT29 colon 90.1% | SNB-75 CNS 91.1% | SNB-19 CNS 99.9% | U251 CNS 92.7% | PC-3 prostate 95.3% | SK-MEL-5 melanoma 99% | UACC-62 melanoma 87.6% | LOX IMVI melanoma 88.7% | SK-MEL-28 melanoma 108% | SK-MEL-2 melanoma 91.3% | EKVX NSCLC 95.9% | SN12C renal 89.8% | TK-10 renal 99.4% | ACHN renal 99.2% | CAKI-1 renal 92.6% | A498 renal 82.9% | CCRF-CEM leukemia 121% | MOLT-4 leukemia 96.9%
